Source: PubChem (National Center for Advancing Translational Sciences (NCATS))
TDP1 cell CPT – growth inhibition of DT40 Tdp1-/-;hTDP1 cells with camptothecin (screen for TDP1 inhibitors); chicken DT40 Tdp1-/-;hTDP1 cells + 20 nM CPT, ATP luminescence, 48 h; Potency, µM (highest dose often 46.2 µM), for the others: at the top dose activity change, negative = growth inhibition, hits mostly inhibitors; hit rate 12% among 420,000; AID 686979; also: potency is read from the fitted curve at half-maximal effect; nearly all actives have a fitted effect of over 55% in size
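Chicken DT40 Tdp1-/- cells stably complemented with human TDP1 were seeded at 400 cells/well in medium containing 20 nM camptothecin, exposed to pin-transferred compounds, and grown at 37 °C for at least 48 hr. Viability was read as ATP luminescence.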
HT1080 IDH1KD tx – kills HT-1080 cells with IDH1 knockdown | HT-1080 IDH1 knockdown viability, ATP luminescence, 48 h | Potency, µM (top dose mostly 46.1 µM), for inactives: at the highest dose activity, negative = toxicity, hits mostly cytotoxic | hit rate 2% among 360,000;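 also: potency is read from the fitted curve at half-maximal effect; 0% = DMSO wells and -100% = cell-free medium wells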
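Luminescent ATP read-out (CellTiter-Glo, 10 min at room temperature) after 48 h compound exposure at 37 °C gave viability of IDH1-knockdown HT-1080 cells. Activity was normalised to DMSO and cell-free wells, then fitted as concentration-response curves.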
IL-1B inflam inh – inhibitors of inflammasome signaling (IL-1 beta secretion) | THP-1 LPS/ATP IL-1B secretion, AlphaLISA, 16 h; hits give low values | activity change, % at 57.5 µM | hit rate 4.7% among 360,000 | AID 743279; in the data active = activity change below about -50%; inconclusive = mostly about -30% to -49%
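THP-1 cells pretreated 1 hr with compounds (up to 57.5 uM final), then stimulated with LPS (250 ng/mL final) plus ATP (1.25 mM final); secreted IL-1B measured by AlphaLISA after 16 hr, decreased signal indicating inhibition.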
HT1080-NT tox – kills 2HG-producing HT-1080-NT fibrosarcoma cells | HT-1080-NT fibrosarcoma viability, CellTiter-Glo ATP luminescence, 48 h | Potency, µM (series often up to 46.1 µM), for inactives: at the top dose activity, negative = less viability, actives largely listed as cytotoxic | hit rate 1.6% among 360,000;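 also: NT is the 2HG producing partner of a matched IDH1 knockdown line; potency is read from the fitted curve at half-maximal effect; 0% = DMSO-treated cells and -100% = media-only wells without cells; nearly all actives have a fitted effect of over 55% in size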
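Read-out is CellTiter-Glo luminescence after 10 minutes at room temperature, following 48 hours' compound treatment of HT-1080-NT cells (750 cells/well, RPMI, 5% FBS, 37 degrees C).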
TDP1 cell noCPT – qHTS for Inhibitors of human tyrosyl-DNA phosphodiesterase 1 (TDP1): qHTS in cells in absence of CPT | DT40 Tdp1-/- hTDP1 cells, no CPT, ATP luminescence, 48 h | AID 686978, 2013 | hit rate 15% among 420,000 | Potency, µM (series often up to 46.2 µM), without a hit: at the top dose activity change, negative = growth inhibition, most hits filed as inhibitors; also: potency is read from the fitted curve at half-maximal effect; nearly all actives have a fitted effect of over 55% in size
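No-CPT arm: Tdp1-/-;hTDP1 DT40 cells (400/well) plus compounds, incubated ≥48 hr at 37 °C. Readout CellTiter-Glo luminescence.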
Numbers without * were called inactive; ? = inconclusive; nt = no result given; [ ] = dose if it differs, or a comment. Compounds with a hit are over-represented: about 19% of the library has one in this group of screens. Unless noted, calls follow the shape of the dose curve; as a rule, active = well fitted curve in the direction sought with a large enough effect; inconclusive = small, poorly fitted or top-dose-only effect, or another doubt; inactive = no such curve, though single readings can be large; an effect the other way counts as inactive or inconclusive. Unless noted, % is scaled to controls: 0 for no effect and ±100 for the full control effect.

SMILES	TDP1 cell CPT	HT1080 IDH1KD tx	IL-1B inflam inh	HT1080-NT tox	TDP1 cell noCPT
CC(C)(C)c1cc(NC(=O)CCSc2nnc3ccccn23)cc(C(C)(C)C)c1	-15.2%	?	17.6	-18.9%	-11.2%
N#Cc1ccc(NC(=O)Nc2cccc(C#N)c2)cc1	6.51µM*	-6.1%	-10.9	0.0%	6.51µM*
COc1ccc(NC(=O)CN(C)C(=O)/C=C/c2cn(-c3ccccc3)nc2-c2ccc(F)cc2)cc1	?	?	-20.7	-12.7%	23.1µM*
O=C([O-])c1cc(-c2ccccc2)cc(-c2ccccc2)[n+]1CCc1ccc(Cl)cc1	4.61µM*	?	?	?	6.51µM*
CCC1CCCCN1C(=O)CSc1nnc(-c2ccc(OC)cc2)o1 (centres undefined)	?	-2.7%	-6.8	-1.2%	20.6µM*
Cc1cccn2c(=O)c3cc(C(=O)NCCc4ccccc4)c(=N)n(Cc4ccco4)c3nc12	20.6µM*	5.17µM*	3.9	6.51µM*	10.3µM*
COc1ccc(NC(=O)c2cc(-c3ccc4c(c3)OCO4)on2)c(OC)c1	-18.6%	nt	nt	nt	-3.2%
NC(=O)N/N=C/c1ccc2cccc(OCc3ccccc3)c2n1	3.0%	-29.9%	nt	-24.8%	?
CN(C)c1ccc(C=Nc2ccccc2)cc1	24.8%	-2.0%	-14.0	6.1%	-6.4%
COc1cccc(Cn2c(=O)cc(C)c3c(C)nn(-c4ccc(C)cc4)c32)c1	20.6µM*	nt	nt	nt	18.4µM*
Cc1ccccc1S(=O)(=O)NC(=O)C1(C)CCN1C(=O)CC1CCCCC1 (centres undefined)	-15.7%	?	17.5	15.8%	-4.3%
CCc1sc(C(=O)NCCc2ccc(S(N)(=O)=O)cc2)cc1C	-4.6%	-7.0%	-1.5	-2.2%	2.1%
Cc1cc(C)n(-c2nc(NC(C)C)nc(NC(C)(C)C)n2)n1	1.26µM*	nt	nt	nt	0.794µM*
CCC1CCCCN1c1nc2c(C=O)c(C)nn2c2ccccc12 (centres undefined)	20.6µM*	-5.6%	-29.9	1.7%	16.4µM*
O=C(NCc1ccco1)c1cnn2cccnc12	5.5%	17.2%	-7.1	-0.4%	-2.1%
CCCn1c(/N=C/c2ccccc2O)nc2ccccc21	-4.8%	-4.8%	19.3	-8.2%	?
CCOc1ccccc1-c1c2cc(O)c(=O)cc-2oc2cc(O)c(O)cc12	23.1µM*	?	35.1	?	?
Cc1cc(NC(=O)C(=O)NCCN2CCN(C(=O)c3cccs3)CC2)ccc1Br	?	-0.2%	?	-0.1%	?
CCCCCCCNC(=O)C1(CC2CC(c3ccc(Cl)cc3)=NO2)CCN(C(=O)c2ccccc2)CC1 (centres undefined)	?	14.6%	?	3.9%	?
Cc1ccccc1N1CCN(C(=S)c2ccc(-c3cccc([N+](=O)[O-])c3)o2)CC1	?	-3.8%	37.3	-0.1%	-26.6%
O=C(/C=C/c1ccc2c(c1)OCO2)c1ccc(O)cc1O	?	-40.0%	-94.5*	-7.2%	?
O=C(Cc1ccccc1)c1nnc(-c2ccccc2)o1	12.2%	9.9%	1.5	9.8%	-13.0%
O=C(NC(=S)N1CCCCCC1)c1cccc([N+](=O)[O-])c1	?	-3.9%	16.7	-0.5%[9.24 µM]	16.4µM*
COc1ccc(-c2noc(N3CCC(C(=O)Nc4cccc(C)c4C)CC3)n2)cc1	?	nt	nt	nt	14.6µM*
CC(NC(=O)CCc1ccccc1)c1ccc2c(c1)OCO2 (centres undefined)	-1.4%	10.0%	-16.8	4.0%	14.6%
SMILES	TDP1 cell CPT	HT1080 IDH1KD tx	IL-1B inflam inh	HT1080-NT tox	TDP1 cell noCPT
Cc1ccc(N=Cc2ccc(N(C)C)cc2)cc1	-1.8%	8.6%	-14.1	-2.8%	1.7%
CC(C)c1nc2c(c(=O)n(C)c(=O)n2C)n1C	4.4%	6.4%	-3.6	1.8%	6.5%
COc1cc(-c2nn3c(-c4cc(-c5ccccc5)n[nH]4)nnc3s2)cc(OC)c1OC	15.8µM*	nt	nt	nt	8.91µM*
O=C(CCCCCN1C(=O)c2cccc3cccc(c23)C1=O)NCCO	?	-1.2%	?	2.8%	?
COc1ccc(-c2cnc(SCC(=O)Nc3ccc4c(c3)OCO4)n2Cc2ccco2)cc1	18.4µM*	-20.8%	-73.2*	?	18.4µM*
CC(C)OCCCNC(=O)CCCn1c(SCC(=O)c2ccc(Br)cc2)nc2c(sc3ccccc32)c1=O	-13.0%	nt	nt	nt	-23.3%
OC(COc1ccccc1)CN1CCC(Cc2ccccc2)CC1 (centres undefined)	4.6%	-10.4%	-72.0*	-9.4%	-16.8%
O=C(c1coc(=O)c(Br)c1)N1CCCc2ccccc21	1.84µM*	-0.2%	22.4	3.9%	2.59µM*
C#CCOCCOCCOCCNc1nc(N2CCN(C(=O)CCCCCCCCCCNC(=O)Cn3cc(CCCCCN)nn3)CC2)nc(N2CCN(C(=O)CCCCCCCCCCNC(=O)Cn3cc(C[C@@H](C)O)nn3)CC2)n1	?	?	-77.4*	?	?
CCCC(=O)N1CCN(c2nc(CC(C)C)c3c(c2C#N)CCC3)CC1	?	-14.0%	-71.9*	2.0%	23.1µM*
CCOC(=O)c1sc(NC(=O)CSc2n[nH]c(-c3ccc(Cl)cc3Cl)n2)c(C#N)c1C	?	-0.2%	0.0	1.7%	16.4µM*
CCOC(=O)[C@]12CCC=C1N(CCC1=CCCCC1)C(=O)[C@H](CC(=O)NCc1cccc(C(F)(F)F)c1)C2	?	-4.8%	-21.5	-27.0%	20.6µM*
CC(=O)c1sc(Nc2nc(C)cc(C)n2)nc1C	-8.8%	-0.6%	-12.3	-2.1%	?
Nn1c(SCC(=O)Nc2ccccc2Br)nnc1-c1ccco1	3.5%	1.8%	-3.9	4.0%	20.8%
CC(C(=O)NCc1cccc(Cl)c1)N1C(=O)c2ccccc2C1=O (centres undefined)	-25.6%	22.8%	-12.0	-0.8%	-8.8%
CCCC(=O)NC(=S)N1CCN(c2ccc([N+](=O)[O-])cc2)CC1	-14.7%	-16.0%	11.0	-16.9%	-21.6%
